Results taken from the supplement of paper PMC12636033.
± gives the standard deviation of the averaged measurements. In all, about 33,000 sequences were measured (“E-score (rank enrichment, -0.5 to 0.5)”: median about -0.0043, highest 2% from about 0.24 on). The sample holds the highest values, similar sequences and a random draw of the others, so the mix is not that of the screen.

The sequences below were run on 2Sp-muMax20 (muMax20 with two 2,6-bis(methyl)pyridine Cys staples) (assay: PBM 8-mer E-score (E-score (rank enrichment, -0.5 to 0.5)); higher = stronger preferential binding).
Experimental: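 Protein binding microarray (universal PBM chip covering all 10-mers in fixed probe flanks) with chemically synthesized human Max(13-93) bHLH-LZ analogs (not full-length Max) bearing noncanonical residues (hArg, Tha, Aib, Nle at 65) and aromatic Cys staples. Read-out per 8-mer (and its reverse complement): E-score (rank-based enrichment, -0.5 to 0.5) and Z-score of median probe intensity.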

| Sequence | PBM 8-mer E-score |
| --- | --- |
| GCATGGGA | -0.0247 ± 0.032 |
| CTCATGAC | 0.0229 ± 0.022 |
| ATGTCATA | 0.189 ± 0.012 |
| CCGATAAG | -0.181 ± 0.034 |
| AACAATTG | 0.0804 ± 0.12 |
| AGCTTAGG | -0.22 ± 0.016 |
| ATGGGGCC | -0.0651 ± 0.11 |
| AATTTGGT | -0.00788 ± 0.03 |
| AATATATC | 0.239 ± 0.051 |
| AGTGTAAT | 0.114 ± 0.14 |
| GAAACATC | -0.0525 ± 0.05 |
| ATAAAAGG | 0.0278 ± 0.023 |
| GTAATATA | 0.255 ± 0.07 |
| CGTATACC | -0.132 ± 0.077 |
| ATAGCCGA | -0.00055 ± 0.0078 |
| ATATTTCC | 0.0705 ± 0.11 |
| ATTCTAGG | -0.0261 ± 0.025 |
| CTGGCAAG | -0.0269 ± 0.07 |
| GTGTACTA | 0.0822 ± 0.031 |
| AGCGGGGC | -0.0319 ± 0.078 |
| AGATACCA | 0.171 ± 0.03 |
| AATAACAT | 0.221 ± 0.13 |
| GATCAGTA | 0.141 ± 0.0015 |
| TTATTGAA | 0.3 ± 0.049 |
| CAGCACTC | 0.0109 ± 0.049 |

| Sequence | PBM 8-mer E-score |
| --- | --- |
| CATGATTC | 0.0562 ± 0.0054 |
| GACGGAAA | 0.0756 ± 0.07 |
| ACCGAGCT | -0.158 ± 0.00061 |
| GGTGGGTA | 0.249 ± 0.035 |
| ACTGTAGG | 0.0115 ± 0.027 |
| CATTTCAC | 0.0886 ± 0.049 |
| CAGGCATA | 0.0998 ± 0.023 |
| GTAATTGA | 0.0816 ± 0.034 |
| CTAACCAC | -0.0501 ± 0.043 |
| ATATCAGC | 0.0631 ± 0.073 |
| CGGGTCCC | -0.36 ± 0.051 |
| GCCAGGGC | -0.343 ± 0.022 |
| ATATACTA | 0.285 ± 0.027 |
| TAGGGACA | -0.0107 ± 0.063 |
| ACACGTGA | 0.412 ± 0.034 |
| CTGTATCA | -0.0346 ± 0.018 |
| CACGTGAC | 0.406 ± 0.011 |
| CGCACGCG | 0.178 ± 0.032 |
| ATCCAGGC | -0.01 ± 0.042 |
| TCGTCCCA | 0.114 ± 0.012 |
| AACTACAG | -0.122 ± 0.011 |
| CACTTGAA | 0.112 ± 0.02 |
| CAACTTGC | -0.157 ± 0.011 |
| ACTTGAAG | 0.186 ± 0.027 |
| CTCTTCCA | -0.0254 ± 0.029 |

| Sequence | PBM 8-mer E-score |
| --- | --- |
| CTGTAAAA | 0.102 ± 0.0073 |
| ACATGTCT | 0.251 ± 0.006 |
| TACATGCA | 0.222 ± 0.018 |
| AATTCCCC | 0.123 ± 0.015 |
| ACTATTAT | 0.142 ± 0.1 |
| CACGGCGA | -0.0774 ± 0.0095 |
| GGCGAACA | -0.00568 ± 0.13 |
| AAGCTGCT | -0.0983 ± 0.048 |
| ATACGTGA | -0.0748 ± 0.062 |
| ATTATAGA | 0.0771 ± 0.056 |
| ACGTCAGT | -0.191 ± 0.0086 |
| ATTGTATA | 0.2422 ± 0.0019 |
| CATATTAA | 0.247 ± 0.019 |
| ACCGAAAA | -0.0179 ± 0.15 |
| AACACACT | 0.249 ± 0.0053 |
| GTACGTAA | 0.101 ± 0.075 |
| CACACATA | 0.061 ± 0.0022 |
| ATATGACA | 0.25 ± 0.012 |
| ACTCCCCA | 0.282 ± 0.067 |
| ATCGTAAT | 0.238 ± 0.0064 |
| GGAACATA | 0.0521 ± 0.044 |
| AAGGCGAG | -0.114 ± 0.11 |
| GGCCTTAA | 0.0324 ± 0.052 |
| ATAGCATA | 0.204 ± 0.038 |
| TACCCTGA | 0.0285 ± 0.0041 |

| Sequence | PBM 8-mer E-score |
| --- | --- |
| CAAGGAGA | -0.133 ± 0.073 |
| ACACCCCA | 0.208 ± 0.015 |
| ATTATACA | 0.0914 ± 0.033 |
| CACGGCGC | -0.0163 ± 0.17 |
| ATTCTACG | 0.228 ± 0.01 |
| ACGCGTGC | 0.177 ± 0.049 |
| ATCACATG | 0.305 ± 0.021 |
| TACTAGTA | 0.25 ± 0.055 |
| CAACTAGC | 0.0239 ± 0.018 |
| CCAAACTA | 0.241 ± 0.0054 |
| CCCATGCG | 0.0929 ± 0.051 |
| ATGTACCA | -0.0255 ± 0.13 |
| ATAATAAT | 0.14 ± 0.084 |
| CCCACCAA | 0.127 ± 0.019 |
| AGTGCATG | 0.0577 ± 0.061 |
| ATATCAGA | 0.0984 ± 0.019 |
| ACCCCACT | 0.183 ± 0.027 |
| CATTAATA | 0.201 ± 0.014 |
| AGCGTGTG | 0.146 ± 0.035 |
| AAACAATA | 0.101 ± 0.046 |
| CCCTTTTC | -0.0442 ± 0.061 |
| ACAGCCAC | -0.0111 ± 0.073 |
| CGTACACG | 0.134 ± 0.035 |
| ACTATATG | 0.196 ± 0.0091 |
| AAGGGGGG | -0.275 ± 0.053 |

| Sequence | PBM 8-mer E-score |
| --- | --- |
| AATGCGAC | 0.0252 ± 0.028 |
| CACCGCGG | -0.121 ± 0.021 |
| ATCAATGG | 0.0872 ± 0.022 |
| ATTGTACA | 0.26 ± 0.016 |
| GGCGGACC | -0.233 ± 0.004 |
| ATACATTG | 0.106 ± 0.029 |
| CTCGGGTA | -0.193 ± 0.024 |
| AAACATAG | 0.0784 ± 0.084 |
| CACATCTG | -0.0474 ± 0.049 |
| CGATATAC | 0.0494 ± 0.11 |
| CTTAATGA | 0.0929 ± 0.029 |
| GCATCATA | 0.169 ± 0.0065 |
| ACGGGGCG | 0.0718 ± 0.047 |
| GCACAACC | -0.26 ± 0.11 |
| CCCCAAGA | 0.144 ± 0.023 |
| GATCTATA | -0.0283 ± 0.079 |
| ATCCCCAC | 0.247 ± 0.038 |
| CCTTTTCA | 0.29 ± 0.03 |
| ATTTGGCA | -0.0164 ± 0.011 |
| CATTTTAA | 0.167 ± 0.029 |
| ATACAGTG | 0.248 ± 0.065 |
| TGTCTGAA | 0.0107 ± 0.0037 |
| ATTTGTTA | 0.228 ± 0.064 |
| CACATTAC | 0.2476 ± 0.0022 |
| GGGAGTTA | 0.245 ± 0.029 |

| Sequence | PBM 8-mer E-score |
| --- | --- |
| AAACGTGG | 0.0452 ± 0.042 |
| AACATGAG | 0.0341 ± 0.0065 |
| CATGCAAC | 0.281 ± 0.056 |
| CAGTAGCG | -0.205 ± 0.045 |
| ACGTGTAT | 0.336 ± 0.015 |
| AATGATAC | 0.193 ± 0.13 |
| TCACGTAA | -0.0172 ± 0.028 |
| ACAGATGG | 0.0291 ± 0.022 |
| CGTGAAAA | 0.109 ± 0.014 |
| CCCCACAA | 0.245 ± 0.013 |
| TACTACTA | 0.247 ± 0.058 |
| CCACGCCC | 0.0986 ± 0.0018 |
| AGACCGAG | -0.0567 ± 0.059 |
| ATTACATC | 0.126 ± 0.094 |
| TAGAGACA | -0.0515 ± 0.021 |
| AGTCTCTA | 0.0513 ± 0.038 |
| AATATTAG | 0.243 ± 0.026 |
| GACTAGTA | 0.223 ± 0.033 |
| AGCTGTGG | -0.0756 ± 0.04 |
| GGATGTTA | 0.196 ± 0.022 |
| TAGAATGA | 0.207 ± 0.064 |
| ATATTCAT | 0.299 ± 0.027 |
| TTCCCCAA | 0.173 ± 0.06 |
| GCGCGCAA | 0.184 ± 0.057 |
| CACTATAG | 0.243 ± 0.038 |

| Sequence | PBM 8-mer E-score |
| --- | --- |
| CTCCATCA | 0.0787 ± 0.11 |
| AGTATAAG | 0.273 ± 0.061 |
| AAAATAAA | 0.103 ± 0.018 |
| CTGGGTCA | -0.0254 ± 0.017 |
| AGACGTGA | 0.0537 ± 0.03 |
| CTACAGCA | 0.0474 ± 0.16 |
| CGAATGCC | -0.0493 ± 0.096 |
| AGCGGATC | -0.0391 ± 0.022 |
| GCCCGCCA | -0.0439 ± 0.026 |
| AAAATTAG | 0.129 ± 0.0083 |
| GCCGTTCC | -0.21 ± 0.089 |
| GACTTTGA | 0.147 ± 0.062 |
| ATTTAAAC | 0.329 ± 0.047 |
| TATCCGCA | 0.0196 ± 0.089 |
| CCACATGG | 0.161 ± 0.014 |
| ATGGGGTG | 0.175 ± 0.018 |
| CCGTTCAA | 0.137 ± 0.026 |
| TACCTCGA | -0.079 ± 0.12 |
| ATAAATAA | 0.171 ± 0.053 |
| AATAAAGG | 0.0234 ± 0.076 |
| AACGTCCA | -0.012 ± 0.044 |
| GCCCATAA | -0.0636 ± 0.086 |
